This passage reports log2 fold change growth results from PubChem BioAssay AID1259336 (Sattelle Laboratory, UCL Respiratory, Division of Medicine, …, 2017).

Unmarked numbers belong to inactive results. Active and inactive are the calls of the source. Rule as the data show it: active = log2 fold change growth below about -1.8; inactive = the rest.

A short description of this experiment: C. elegans growth inhibition, whole organism, log2 fold change (AID 1259336).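 Also: growth scored by imaging after five days at 20 °C.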 Particulars: anthelmintic screen, active compounds read low.

For `N#CCN(CCCCN1CCN(c2ccc(F)cc2)CC1)C(=O)OCc1ccccc1`, the log2 fold change growth was 0.194.

As to `Cc1cc(NC(=O)c2ccc(Oc3ccc(Cl)cc3O)o2)no1`, the log2 fold change growth was 0.201.

On to `Cc1ncc(-c2ccnc(Nc3ccc(S(C)(=O)=O)cc3)n2)n1C(C)C`, for which the log2 fold change growth was 0.268.

For the compound `C[C@H](c1ccc2c(c1)CCCC2)N(C)c1ncc2c(N)nc(N)nc2n1`, the log2 fold change growth is 0.0756.

As for `CN(C)CCNC(=O)N1CCCN(c2ncnc3cc(-c4ccccc4)sc23)CC1`, the log2 fold change growth was -0.255.

`NS(=O)(=O)c1cccc(-c2ccc3ncc(N4CCOCC4)nc3c2)c1`: the log2 fold change growth was -0.363.

Regarding `O=C(Nc1cccc(-c2ccc(NCCCN3CCCC3)nc2)c1)c1ccccc1`, the log2 fold change growth was 0.467.

Regarding `COC[C@H](C)NC(=O)CSc1ncnc2sc(-c3ccccc3)cc12`, the log2 fold change growth was -0.053.

With `COc1cc(OC)cc(C(=O)NC[C@H]2Cc3cc(Cl)cc(-c4ccncc4)c3O2)c1`, the log2 fold change growth is -1.17.

Consider `c1ccc(-c2nc(NC3CCCCC3)cc(C3CC3)n2)nc1`, for which the log2 fold change growth was -0.0356.

Consider `Cc1ccc2oc(-c3cc(NC(=O)Cc4ccccc4)ccc3Cl)nc2c1`, for which the log2 fold change growth was 0.272.

With `Cc1cc(=O)[nH]c(-n2nc(C)cc2C)n1`, the log2 fold change growth was 0.36.

Consider `COC(=O)C1=C(C)NC(C)=C(C(=O)OC(C)C)[C@H]1c1cccc2nonc12`, for which the log2 fold change growth was -2.22 (active).

Take `CC(C)(C)C1CCC(CC2=C(O)c3ccccc3C(=O)C2=O)CC1` (configuration not stated): the log2 fold change growth is -0.0767.

For the compound `O=C(NC1CCCCC1)N1CCN(Cc2ccc3c(c2)OCO3)CC1`, the log2 fold change growth was -0.153.

`CO[C@H]1/C=C/O[C@@]2(C)Oc3c(C)c(O)c4c(O)c(c(/C=N/N5CCN(C)CC5)c(O)c4c3C2=O)NC(=O)/C(C)=C\C=C[C@H](C)[C@H](O)[C@@H](C)[C@@H](O)[C@@H](C)[C@H](OC(C)=O)[C@@H]1C`: the log2 fold change growth is 0.729.

Turning to `O=C(Nc1cccc(Cl)c1)c1cnc(N2CCN(c3ccncc3)CC2)c(Cl)c1`, the log2 fold change growth is -0.57.

For `Cc1[nH]c2ccccc2c1[C@H](c1cccs1)N1CCN(C)CC1`, the log2 fold change growth was -0.0891.

In the case of `COC(=O)c1cccc2oc(-c3cccc(OC)c3NC(=O)c3cc(-c4ccccc4)on3)nc12`, the log2 fold change growth was -0.13.

In the case of `CCOc1ccccc1N[C@@H](C)C(=O)Nc1cc(C(F)(F)F)ccc1N1CCOCC1`, the log2 fold change growth is -1.5.

For the compound `Cc1cc2ccccc2n1CC(=O)N1C[C@@H](C(=O)N2CCCCC2)Oc2ccccc21`, the log2 fold change growth was 0.0798.

As to `CCn1cnc2c(Nc3cc(F)cc(F)c3)nc(C#N)nc21`, the log2 fold change growth was -0.053.
